# According to PubChem BioAssay (EPA / NIEHS):
# Several values for one entry are separate records, joined by “and”; a condition that tells them apart may be missing. Equal entries are not always repeated. Records with an inconclusive call do not appear. Some structures have more than one record in an assay (separate samples or runs), and their calls can disagree. Activity calls are given as the source filed them. The calls were made as follows: active = hit-call score of the fitted dose curve at least 0.9, where 1 is the maximum; inconclusive = response in the unintended direction; inactive = score below 0.9.
# What was measured:
# [1] = biological target: human Peripheral-type Benzodiazepine Receptor (PBR), TSPO (gene 706) (UniProt P30536); assay: NVS_MP_hPBR: NovaScreen (NVS) Membrane Protein Assay for human Peripheral-type Benzodiazepine Receptor (PBR) (AID 2283331);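 also: hits reduce radioligand binding relative to DMSO baseline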
# Summary of the method: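 Human colonic cell membranes were incubated with test chemical for 1 hour; radioligand binding was measured by filter-based scintillation counting. Primary screen ran in duplicate at 25 uM, with actives followed in concentration series; loss of signal versus DMSO baseline.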
# [2] = biological target: rat Peripheral-type Benzodiazepine Receptor (PBR), Tspo (gene 24230) (UniProt P16257); assay: NVS_MP_rPBR: NovaScreen (NVS) Membrane Protein Assay for rat Peripheral-type Benzodiazepine Receptor (PBR) (AID 2283335)
# Summary of the method: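 Rat kidney membranes; radioligand binding with displacement, filter-based scintillation counting, 1 h incubation. Primary screen in duplicate at 25 uM, actives followed in concentration series; loss of binding vs DMSO.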
# [3] = biological target: rat Thyrotropin Releasing Hormone Receptor (TRH), Trhr (gene 25570) (UniProt Q01717); assay: NVS_GPCR_rTRH: NovaScreen (NVS) G Protein-Coupled Receptor Assay for rat Thyrotropin Releasing Hormone Receptor (TRH) (AID 2283329);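 also: hit means lower bound tracer signal versus DMSO baseline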
# Summary of the method: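 Rat forebrain membranes; radioligand displacement at TRH receptor by filter-based scintillation counting, read 4 h after dosing. Duplicate single-point screen at 25 uM, actives rerun in concentration series; loss of signal relative to DMSO.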
# [4] = NVS_IC_rCaBTZCHL: NovaScreen (NVS) Ion Channel Assay for Calcium Channel, Type L, Benzothiazepine Site (CaBTZCHL) (AID 2283337)
# Summary of the method: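 Scintillation counting of filter-bound radioligand gave the read-out, with reduced binding versus DMSO scored as activity. Membranes came from rat cortex and were read 1.5 h after compound addition. Chemicals were screened first in duplicate at 25 uM.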
# [5] = biological target: rat Adrenergic Receptor, Beta (Adrb), Non-selective Binding, Adrb1 (gene 24925) (UniProt P18090); assay: NVS_GPCR_rAdrb_NonSelective: NovaScreen (NVS) G Protein-Coupled Receptor Assay for rat Adrenergic Receptor, Beta (Adrb), Non-selective Binding (AID 2283298)
# Summary of the method: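 Non-selective beta-adrenergic radioligand binding in rat cortical membranes, 1 h incubation, filter-based scintillation read-out. Primary screen 25 uM in duplicate; hits retested in concentration-response up to 50 uM, DMSO baseline.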
# [6] = biological target: rat Opioid Receptor, Non-selective Sodium (Na+) Binding, Oprm1 (gene 25601) (UniProt P33535); assay: NVS_GPCR_rOpiate_NonSelectiveNa: NovaScreen (NVS) G Protein-Coupled Receptor Assay for rat Opioid Receptor, Non-selective Sodium (Na+) Binding (AID 2283311)
# Summary of the method: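 Rat forebrain membranes, radioligand displacement with filter scintillation counting, 1.5 h incubation. Screened in duplicate at 25 µM; hits then run in concentration-response up to 50 µM; loss of binding fitted versus DMSO.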
# [7] = biological target: rat Neonicotinoid receptor (NNR), Chrna7 (gene 25302) (UniProt Q05941); assay: NVS_LGIC_rNNR_BungSens: NovaScreen (NVS) Ligand-Gated Ion Channel Assay for rat Neonicotinoid receptor (NNR) (AID 2283315)
# Summary of the method: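 Radioligand displacement binding on rat cortical membranes, 2.5 h incubation, filtration and scintillation counting. Loss of specific binding fitted relative to DMSO.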
# [8] = biological target: rat Vasopressin 1 Receptor (V1), Avpr1a (gene 25107) (UniProt P30560); assay: NVS_GPCR_rV1: NovaScreen (NVS) G Protein-Coupled Receptor Assay for rat Vasopressin 1 Receptor (V1) (AID 2283316)
# Summary of the method: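 Radioligand binding on rat liver membranes, 1.5 h incubation, filter-based scintillation counting. Single 25 uM screen in duplicate; chemicals meeting threshold (e.g. 30% inhibition) run in concentration-response up to 50 uM.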
# [9] = biological target: rat Opioid Receptor, Non-selective Binding, Oprm1 (gene 25601) (UniProt P33535); assay: NVS_GPCR_rOpiate_NonSelective: NovaScreen (NVS) G Protein-Coupled Receptor Assay for rat Opioid Receptor, Non-selective Binding (AID 2283318)
# Summary of the method: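 Rat forebrain membranes, cell-free radioligand binding with filter-based scintillation counting, read 1.5 h after dosing. Primary screen in duplicate at 25 uM; actives retested in concentration series. Loss of signal versus DMSO baseline scored.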
# [10] = biological target: Sodium channel protein type 1 subunit alpha (Rattus norvegicus) (UniProt P04774); assay: NVS_IC_rNaCh_site2: NovaScreen (NVS) Ion Channel Assay for rat Sodium Channel, Site 2 (NaCh) (AID 2283322);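 also: hit means loss of radioligand binding signal relative to DMSO so AC50 marks displacement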
# Summary of the method: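 Membranes: rat forebrain. Format: competitive radioligand displacement, filter separation, scintillation readout, 1 h exposure. Primary screen in duplicate at 25 uM; actives retested in concentration series.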
# [11] = biological target: bovine Gamma-Aminobutyric Acid Type A Receptor Agonist (GABAR Agonist), GABRA1 (gene 780973) (UniProt P08219); assay: NVS_LGIC_bGABAR_Agonist: NovaScreen (NVS) Ligand-Gated Ion Channel Assay for bovine Gamma-Aminobutyric Acid Type A Receptor Agonist (GABAR Agonist) (AID 2283338)
# Summary of the method: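 Radioligand binding to bovine cerebellar membranes in agonist format, read by filter-based scintillation counting after 1 h. Primary screen in duplicate at 25 uM, with actives followed in concentration series. Gain of signal versus DMSO.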
# Sequence of human Peripheral-type Benzodiazepine Receptor (PBR), TSPO (gene 706) (P30536 whole entry, looked up): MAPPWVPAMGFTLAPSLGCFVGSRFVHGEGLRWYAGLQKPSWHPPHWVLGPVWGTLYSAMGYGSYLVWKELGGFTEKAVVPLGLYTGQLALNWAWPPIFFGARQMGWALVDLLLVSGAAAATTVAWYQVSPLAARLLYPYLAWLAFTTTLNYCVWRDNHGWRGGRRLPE
# Sequence of rat Thyrotropin Releasing Hormone Receptor (TRH), Trhr (gene 25570) (Q01717 whole entry, looked up): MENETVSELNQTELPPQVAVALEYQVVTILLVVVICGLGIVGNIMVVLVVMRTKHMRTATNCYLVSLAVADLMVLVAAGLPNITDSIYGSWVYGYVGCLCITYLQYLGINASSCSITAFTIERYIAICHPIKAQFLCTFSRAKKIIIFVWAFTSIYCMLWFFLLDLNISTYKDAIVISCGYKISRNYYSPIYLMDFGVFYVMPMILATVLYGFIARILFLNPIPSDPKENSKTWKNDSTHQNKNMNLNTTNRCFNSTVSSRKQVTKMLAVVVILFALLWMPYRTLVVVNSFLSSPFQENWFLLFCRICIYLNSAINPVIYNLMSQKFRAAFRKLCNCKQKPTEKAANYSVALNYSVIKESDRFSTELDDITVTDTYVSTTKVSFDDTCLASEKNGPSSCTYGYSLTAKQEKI
# Sequence of rat Peripheral-type Benzodiazepine Receptor (PBR), Tspo (gene 24230) (P16257 whole entry, looked up): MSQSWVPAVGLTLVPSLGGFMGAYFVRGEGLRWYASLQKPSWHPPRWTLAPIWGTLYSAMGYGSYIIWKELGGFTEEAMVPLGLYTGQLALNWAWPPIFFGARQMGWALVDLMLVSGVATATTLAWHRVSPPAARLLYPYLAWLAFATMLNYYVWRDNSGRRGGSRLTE
# Sequence of rat Neonicotinoid receptor (NNR), Chrna7 (gene 25302) (Q05941 whole entry, looked up): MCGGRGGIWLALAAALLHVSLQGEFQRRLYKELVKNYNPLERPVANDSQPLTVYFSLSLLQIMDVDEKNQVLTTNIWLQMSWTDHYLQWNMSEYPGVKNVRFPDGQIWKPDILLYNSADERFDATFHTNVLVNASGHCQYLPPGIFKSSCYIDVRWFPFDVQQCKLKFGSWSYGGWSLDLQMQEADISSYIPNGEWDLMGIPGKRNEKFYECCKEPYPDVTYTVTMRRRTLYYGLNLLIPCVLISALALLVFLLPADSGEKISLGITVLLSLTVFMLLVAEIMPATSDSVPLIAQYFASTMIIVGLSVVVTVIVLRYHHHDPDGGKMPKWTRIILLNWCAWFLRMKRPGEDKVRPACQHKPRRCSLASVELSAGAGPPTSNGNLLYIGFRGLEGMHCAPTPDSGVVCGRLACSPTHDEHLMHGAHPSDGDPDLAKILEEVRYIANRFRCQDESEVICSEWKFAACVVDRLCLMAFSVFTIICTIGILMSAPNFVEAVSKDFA
# Sequence of rat Vasopressin 1 Receptor (V1), Avpr1a (gene 25107) (P30560 whole entry, looked up): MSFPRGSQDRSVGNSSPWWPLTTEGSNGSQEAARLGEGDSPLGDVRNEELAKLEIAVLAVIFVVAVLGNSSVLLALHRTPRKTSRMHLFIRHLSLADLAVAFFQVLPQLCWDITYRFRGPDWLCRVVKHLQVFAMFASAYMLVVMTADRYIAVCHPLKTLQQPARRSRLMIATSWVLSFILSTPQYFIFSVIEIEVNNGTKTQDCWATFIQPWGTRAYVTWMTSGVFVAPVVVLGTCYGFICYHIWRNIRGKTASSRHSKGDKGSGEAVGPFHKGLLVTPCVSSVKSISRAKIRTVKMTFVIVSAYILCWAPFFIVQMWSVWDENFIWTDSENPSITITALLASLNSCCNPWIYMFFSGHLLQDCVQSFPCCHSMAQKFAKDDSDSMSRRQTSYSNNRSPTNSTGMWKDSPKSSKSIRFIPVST
# Sequence of bovine Gamma-Aminobutyric Acid Type A Receptor Agonist (GABAR Agonist), GABRA1 (gene 780973) (P08219 whole entry, looked up): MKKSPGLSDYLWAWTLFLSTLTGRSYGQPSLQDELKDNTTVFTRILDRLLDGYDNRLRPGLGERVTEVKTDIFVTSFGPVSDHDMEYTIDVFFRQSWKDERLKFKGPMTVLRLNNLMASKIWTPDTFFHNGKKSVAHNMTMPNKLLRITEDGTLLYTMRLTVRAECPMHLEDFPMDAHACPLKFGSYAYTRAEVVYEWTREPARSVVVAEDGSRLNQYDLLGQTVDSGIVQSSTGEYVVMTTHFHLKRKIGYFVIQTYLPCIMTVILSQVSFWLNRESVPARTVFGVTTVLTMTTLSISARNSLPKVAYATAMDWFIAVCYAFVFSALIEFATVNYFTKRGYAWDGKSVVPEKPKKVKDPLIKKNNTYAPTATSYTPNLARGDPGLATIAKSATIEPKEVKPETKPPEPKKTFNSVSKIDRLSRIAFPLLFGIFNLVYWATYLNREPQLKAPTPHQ
# Sequence of rat Adrenergic Receptor, Beta (Adrb), Non-selective Binding, Adrb1 (gene 24925) (P18090 whole entry, looked up): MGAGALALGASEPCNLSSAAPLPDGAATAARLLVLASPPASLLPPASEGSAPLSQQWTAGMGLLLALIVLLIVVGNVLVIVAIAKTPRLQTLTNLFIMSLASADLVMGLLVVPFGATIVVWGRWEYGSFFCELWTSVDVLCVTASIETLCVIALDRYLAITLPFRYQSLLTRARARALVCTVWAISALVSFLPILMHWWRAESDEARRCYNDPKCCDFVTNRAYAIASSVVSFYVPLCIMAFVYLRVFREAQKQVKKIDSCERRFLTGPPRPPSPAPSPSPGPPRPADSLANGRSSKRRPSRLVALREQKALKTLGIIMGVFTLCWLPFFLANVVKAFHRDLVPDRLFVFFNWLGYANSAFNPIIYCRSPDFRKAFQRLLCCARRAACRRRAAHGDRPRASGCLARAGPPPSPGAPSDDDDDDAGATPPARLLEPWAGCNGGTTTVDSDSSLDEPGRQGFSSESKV
# Sequence of rat Opioid Receptor, Non-selective Sodium (Na+) Binding, Oprm1 (gene 25601) (P33535 whole entry, looked up): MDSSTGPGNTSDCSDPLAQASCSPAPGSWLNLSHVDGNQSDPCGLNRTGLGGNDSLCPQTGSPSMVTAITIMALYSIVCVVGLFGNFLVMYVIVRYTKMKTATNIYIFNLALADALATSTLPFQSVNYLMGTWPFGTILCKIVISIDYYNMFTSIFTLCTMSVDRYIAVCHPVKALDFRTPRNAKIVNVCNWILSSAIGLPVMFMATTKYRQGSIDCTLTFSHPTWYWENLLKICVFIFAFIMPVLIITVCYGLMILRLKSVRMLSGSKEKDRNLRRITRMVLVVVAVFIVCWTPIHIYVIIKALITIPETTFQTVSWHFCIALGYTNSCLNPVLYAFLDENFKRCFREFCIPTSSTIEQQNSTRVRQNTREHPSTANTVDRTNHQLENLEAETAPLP
# Sequence of rat Opioid Receptor, Non-selective Binding, Oprm1 (gene 25601) (P33535 whole entry, looked up): as above
structure (smiles),measurement,setting,value
CCCCCCOc1ccc(O)cc1,AC50,[1],7.77 µM (active)
same,AC50,[2],6.49 µM (active)
CC(C)(C)c1cccc(O)c1,outcome,[3],inactive
Nc1ccc(N)c([N+](=O)[O-])c1,AC50,[1],3.27 µM (active) and 1.74 µM (active)
same,AC50,[2],1.02 µM (active)
same,outcome,[2],inactive
same,outcome,[4],inactive
Cc1ccc(C(C)(C)O)cc1,outcome,[4],inactive
CC/C(=C(\c1ccccc1)c1ccc(OCCN(C)C)cc1)c1ccccc1,AC50,[5],5.74 µM (active)
same,outcome,[6],inactive
same,outcome,[7],inactive
same,outcome,[8],inactive
same,outcome,[9],inactive
same,AC50,[10],1.56 µM (active)
same,AC50,[4],938 nM (active) and 874 nM (active)
same,outcome,[11],inactive
C=C1CC[C@H]2O[C@]2(C)CC[C@@H]2[C@@H]1CC2(C)C,AC50,[7],15.6 µM (active)
CC1(C)[C@H](C=C(Cl)Cl)[C@H]1C(=O)OCc1cccc(Oc2ccccc2)c1,outcome,[2],inactive
O=S(=O)(O)c1cc(S(=O)(=O)O)c2c(N=Nc3ccccc3)c(O)ccc2c1,outcome,[3],inactive
CCc1cccc(O)c1,outcome,[3],inactive
same,outcome,[2],inactive
CCCCCCCCCCCCS,AC50,[3],0.929 µM (active)
CCO[Si](CC)(OCC)OCC,outcome,[3],inactive
NC(=O)c1c(Cl)cccc1Cl,AC50,[1],3.59 µM (active)
same,outcome,[2],inactive
CCCc1ccc(N)cc1,outcome,[3],inactive
CC(=O)OC(C)(C)C1CC=C(C)CC1 (stereo unspecified),outcome,[4],inactive
O=C1OC2(c3ccc(O)cc3Oc3cc(O)ccc32)c2ccccc21,AC50,[1],25 µM (active) and 9.1 µM (active)
same,AC50,[2],15.1 µM (active)
same,outcome,[4],inactive
C1CCCNCC1,outcome,[3],inactive
CCCCCC(=O)O[C@]1(C(C)=O)CC[C@H]2[C@@H]3CCC4=CC(=O)CC[C@]4(C)[C@H]3CC[C@@]21C,outcome,[3],inactive
C=C1CC/C=C(\C)CC[C@@H]2[C@@H]1CC2(C)C,outcome,[4],inactive
c1coc(CNc2ncnc3nc[nH]c23)c1,outcome,[3],inactive
CC(=O)N(C)C,outcome,[3],inactive
Cc1cc(O)c(C)c(C)c1O,outcome,[7],inactive
